Holding throughout (test): DAPPL (digital affinity profiling via proximity ligation, sequencing); 10 mM Tris-HCl pH 7.5, 50 mM NaCl, 1 mM DTT, 4% glycerol, room temperature, 30 min; GST-TFs on glutathione beads, 16-mer random dsDNA library, 0.1% formaldehyde crosslink after washing; high values mean tight binding
What all share (details): protein: recombinant; tags: N-terminal GST; dsDNA, one strand shown

One assay has as its target T1, ELK3 (Homo sapiens, UniProt P41970 1-407).
T1 sequence: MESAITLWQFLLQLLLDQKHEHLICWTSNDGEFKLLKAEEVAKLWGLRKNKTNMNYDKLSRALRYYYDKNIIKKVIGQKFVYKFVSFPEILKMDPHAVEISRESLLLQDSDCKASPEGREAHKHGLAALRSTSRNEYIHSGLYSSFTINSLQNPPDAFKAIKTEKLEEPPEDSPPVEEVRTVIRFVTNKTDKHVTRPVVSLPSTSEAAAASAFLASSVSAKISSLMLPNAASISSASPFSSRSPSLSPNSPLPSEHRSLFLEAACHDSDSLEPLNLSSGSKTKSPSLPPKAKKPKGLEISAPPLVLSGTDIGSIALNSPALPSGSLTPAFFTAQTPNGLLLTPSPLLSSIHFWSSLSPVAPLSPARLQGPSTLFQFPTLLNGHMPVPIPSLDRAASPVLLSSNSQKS
In short, it runs like this:
(§1)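 Human transcription factors carrying a GST fusion were produced in yeast, bound to glutathione beads, tagged with DNA barcodes and pooled together with a tag-only sample. Each pool was held with 200 nmole of a random double-stranded 16-mer DNA library in Tris/NaCl/DTT/glycerol buffer for 30 min at room temperature, then washed, crosslinked in 0.1% formaldehyde, proximity-ligated with BsaI/T4 ligase (1 h, 37 °C), PCR-amplified and sequenced on an Illumina NextSeq500. Binding signal is the read frequency of each hexamer for a given factor divided by its frequency in the tag-only sample.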

In another assay the target is T2, ELK4 (Homo sapiens, UniProt P28324-2 1-405).
T2 sequence: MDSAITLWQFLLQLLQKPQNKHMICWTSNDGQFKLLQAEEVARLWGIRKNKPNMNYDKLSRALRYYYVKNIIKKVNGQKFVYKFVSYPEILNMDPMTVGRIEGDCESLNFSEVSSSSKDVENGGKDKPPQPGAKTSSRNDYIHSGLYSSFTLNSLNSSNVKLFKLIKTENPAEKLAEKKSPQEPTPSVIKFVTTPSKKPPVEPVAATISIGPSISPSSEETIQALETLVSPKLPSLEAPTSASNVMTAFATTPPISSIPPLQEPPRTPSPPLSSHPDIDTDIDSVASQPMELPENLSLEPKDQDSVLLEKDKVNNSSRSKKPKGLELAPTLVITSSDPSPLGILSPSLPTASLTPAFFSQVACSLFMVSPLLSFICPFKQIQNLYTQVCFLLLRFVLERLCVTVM
In short, it runs like this: as §1

In a further assay the target is CRX (Homo sapiens, UniProt O43186 1-299). In outline:
as §1

A further assay concerns the target T3, ETV3L (Homo sapiens, UniProt Q6ZN32 1-361).
T3 sequence: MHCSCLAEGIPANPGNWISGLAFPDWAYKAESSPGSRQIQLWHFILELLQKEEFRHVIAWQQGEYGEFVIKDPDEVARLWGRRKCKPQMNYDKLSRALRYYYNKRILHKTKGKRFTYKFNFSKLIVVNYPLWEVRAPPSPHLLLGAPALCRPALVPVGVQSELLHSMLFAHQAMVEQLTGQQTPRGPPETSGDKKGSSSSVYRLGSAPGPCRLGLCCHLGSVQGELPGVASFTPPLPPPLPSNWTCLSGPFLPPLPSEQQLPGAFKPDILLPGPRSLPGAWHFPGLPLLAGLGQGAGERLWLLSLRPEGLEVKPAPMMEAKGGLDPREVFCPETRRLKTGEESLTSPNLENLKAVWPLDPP
In outline:
as §1

Another assay deals with T4, SPDEF (Homo sapiens, UniProt O95238 1-335).
T4 sequence: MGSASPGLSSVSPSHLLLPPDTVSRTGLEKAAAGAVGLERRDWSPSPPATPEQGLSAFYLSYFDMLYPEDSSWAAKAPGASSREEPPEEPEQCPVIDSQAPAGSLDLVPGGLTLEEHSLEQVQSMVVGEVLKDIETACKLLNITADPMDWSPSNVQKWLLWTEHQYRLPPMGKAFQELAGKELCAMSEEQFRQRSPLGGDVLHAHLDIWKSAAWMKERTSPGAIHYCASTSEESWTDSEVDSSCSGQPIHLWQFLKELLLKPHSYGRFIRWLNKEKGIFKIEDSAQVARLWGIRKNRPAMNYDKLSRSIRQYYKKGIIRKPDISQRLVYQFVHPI
In outline: as §1

For a further assay, the target named is T5, ETV3 (Homo sapiens, UniProt P41162-2 1-143).
T5 sequence: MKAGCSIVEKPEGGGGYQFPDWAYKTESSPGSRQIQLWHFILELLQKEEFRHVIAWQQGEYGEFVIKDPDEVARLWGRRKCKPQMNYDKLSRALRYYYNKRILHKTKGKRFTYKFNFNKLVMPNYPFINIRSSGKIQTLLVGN
In outline: as §1

A further assay has as its target T6, GABPA (Homo sapiens, UniProt Q06546 1-454).
T6 sequence: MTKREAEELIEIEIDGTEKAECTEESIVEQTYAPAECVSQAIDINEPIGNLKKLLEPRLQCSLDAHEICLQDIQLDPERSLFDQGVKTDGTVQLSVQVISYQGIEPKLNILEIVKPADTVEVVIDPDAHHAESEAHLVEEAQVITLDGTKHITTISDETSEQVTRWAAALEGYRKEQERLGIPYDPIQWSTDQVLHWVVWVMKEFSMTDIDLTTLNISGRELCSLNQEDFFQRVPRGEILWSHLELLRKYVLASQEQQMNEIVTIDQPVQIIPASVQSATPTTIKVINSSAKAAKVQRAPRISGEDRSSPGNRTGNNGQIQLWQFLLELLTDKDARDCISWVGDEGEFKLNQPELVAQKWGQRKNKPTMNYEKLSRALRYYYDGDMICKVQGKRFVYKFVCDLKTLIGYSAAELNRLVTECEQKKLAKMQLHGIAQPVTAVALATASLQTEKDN
In outline:
as §1

The target of the next assay is T7, EHF (Homo sapiens, UniProt Q9NZC4 1-300).
T7 sequence: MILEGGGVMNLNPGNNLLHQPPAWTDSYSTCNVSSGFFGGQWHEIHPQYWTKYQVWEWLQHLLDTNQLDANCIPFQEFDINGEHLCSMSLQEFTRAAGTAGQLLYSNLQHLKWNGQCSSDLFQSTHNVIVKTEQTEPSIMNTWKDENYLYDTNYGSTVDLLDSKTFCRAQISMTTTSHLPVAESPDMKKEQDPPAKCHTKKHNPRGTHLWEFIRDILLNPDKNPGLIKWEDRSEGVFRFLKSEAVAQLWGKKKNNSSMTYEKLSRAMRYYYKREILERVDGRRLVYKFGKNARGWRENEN
In outline:
as §1

The next assay addresses SPI1 (Homo sapiens, UniProt P17947 1-270). In outline:
as §1

For a further assay, the target named is T8, ELF3 (Homo sapiens, UniProt P78545 1-371).
T8 sequence: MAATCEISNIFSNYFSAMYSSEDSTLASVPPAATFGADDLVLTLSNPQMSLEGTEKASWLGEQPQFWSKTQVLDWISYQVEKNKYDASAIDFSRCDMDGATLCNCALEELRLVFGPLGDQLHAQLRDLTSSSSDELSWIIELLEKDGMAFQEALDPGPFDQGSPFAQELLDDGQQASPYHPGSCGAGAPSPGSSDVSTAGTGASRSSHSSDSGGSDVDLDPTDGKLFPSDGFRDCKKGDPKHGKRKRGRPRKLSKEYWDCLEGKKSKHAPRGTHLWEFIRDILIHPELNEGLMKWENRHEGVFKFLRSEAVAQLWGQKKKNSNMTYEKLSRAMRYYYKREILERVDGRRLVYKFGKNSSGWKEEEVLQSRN
In outline:
as §1

A further assay addresses ETV1 (Homo sapiens, UniProt P50549 1-477). In outline:
as §1

The next assay has as its target T9, ETV2 (Homo sapiens, UniProt O00321 1-342).
T9 sequence: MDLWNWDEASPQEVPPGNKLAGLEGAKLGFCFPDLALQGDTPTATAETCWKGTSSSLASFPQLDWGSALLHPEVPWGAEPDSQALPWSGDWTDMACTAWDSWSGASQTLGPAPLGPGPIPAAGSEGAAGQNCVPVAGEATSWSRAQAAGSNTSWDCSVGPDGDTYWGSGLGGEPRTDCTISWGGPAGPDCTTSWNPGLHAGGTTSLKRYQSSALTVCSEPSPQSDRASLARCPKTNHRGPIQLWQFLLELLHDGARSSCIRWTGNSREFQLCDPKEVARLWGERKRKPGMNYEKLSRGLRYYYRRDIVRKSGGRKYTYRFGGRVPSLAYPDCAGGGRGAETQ
In short, it runs like this: as §1

Another assay has as its target T10, ETV7 (Homo sapiens, UniProt Q9Y603 1-341).
T10 sequence: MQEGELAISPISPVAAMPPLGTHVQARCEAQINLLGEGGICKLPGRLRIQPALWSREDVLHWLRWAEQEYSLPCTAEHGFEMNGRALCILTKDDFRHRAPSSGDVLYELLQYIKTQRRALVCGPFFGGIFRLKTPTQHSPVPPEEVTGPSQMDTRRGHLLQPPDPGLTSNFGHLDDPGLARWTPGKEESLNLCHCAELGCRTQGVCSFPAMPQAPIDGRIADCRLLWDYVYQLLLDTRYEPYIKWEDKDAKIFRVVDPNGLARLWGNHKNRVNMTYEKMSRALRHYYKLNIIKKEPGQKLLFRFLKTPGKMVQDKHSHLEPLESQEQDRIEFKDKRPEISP
In short, it runs like this:
as §1

The target in the next assay is T11, ERF (Homo sapiens, UniProt P50548 1-548).
T11 sequence: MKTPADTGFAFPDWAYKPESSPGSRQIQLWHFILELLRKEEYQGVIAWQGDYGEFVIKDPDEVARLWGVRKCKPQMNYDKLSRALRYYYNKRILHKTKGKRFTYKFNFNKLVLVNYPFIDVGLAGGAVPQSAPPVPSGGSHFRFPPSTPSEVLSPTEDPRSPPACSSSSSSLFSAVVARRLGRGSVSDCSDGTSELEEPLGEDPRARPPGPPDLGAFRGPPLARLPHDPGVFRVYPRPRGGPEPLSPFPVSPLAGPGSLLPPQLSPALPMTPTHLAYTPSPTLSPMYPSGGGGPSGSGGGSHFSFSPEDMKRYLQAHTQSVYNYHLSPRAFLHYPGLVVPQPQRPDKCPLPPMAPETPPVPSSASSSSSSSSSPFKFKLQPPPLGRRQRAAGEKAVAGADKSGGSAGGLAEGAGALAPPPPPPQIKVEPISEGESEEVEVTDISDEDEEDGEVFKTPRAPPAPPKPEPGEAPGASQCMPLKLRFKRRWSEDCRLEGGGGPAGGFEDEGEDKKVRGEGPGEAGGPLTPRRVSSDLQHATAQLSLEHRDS
In outline:
as §1

The target in another assay is T12, ETS2 (Homo sapiens, UniProt P15036 1-469).
T12 sequence: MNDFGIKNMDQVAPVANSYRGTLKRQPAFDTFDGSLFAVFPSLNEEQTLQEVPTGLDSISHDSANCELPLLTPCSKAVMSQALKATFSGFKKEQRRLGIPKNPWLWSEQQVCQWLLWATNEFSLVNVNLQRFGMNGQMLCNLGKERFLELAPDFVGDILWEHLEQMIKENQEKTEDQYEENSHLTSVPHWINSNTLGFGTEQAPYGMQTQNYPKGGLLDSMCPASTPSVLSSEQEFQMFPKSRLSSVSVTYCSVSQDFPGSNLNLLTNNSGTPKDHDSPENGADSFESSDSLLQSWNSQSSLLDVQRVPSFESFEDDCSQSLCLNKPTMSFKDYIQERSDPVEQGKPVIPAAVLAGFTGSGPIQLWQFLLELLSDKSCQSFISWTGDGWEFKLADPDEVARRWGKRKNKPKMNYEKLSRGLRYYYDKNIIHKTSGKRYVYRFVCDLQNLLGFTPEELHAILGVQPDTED
In outline:
as §1

CRX, sequence (O43186 whole entry): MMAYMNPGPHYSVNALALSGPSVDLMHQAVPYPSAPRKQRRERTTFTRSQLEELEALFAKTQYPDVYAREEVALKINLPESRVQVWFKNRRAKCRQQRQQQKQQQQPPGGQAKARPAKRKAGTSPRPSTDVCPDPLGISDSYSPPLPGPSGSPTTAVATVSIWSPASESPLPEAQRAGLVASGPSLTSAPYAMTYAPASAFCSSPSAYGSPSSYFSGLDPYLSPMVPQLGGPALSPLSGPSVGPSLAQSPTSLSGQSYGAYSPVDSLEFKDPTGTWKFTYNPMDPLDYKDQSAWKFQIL
ETV1, sequence (P50549 whole entry): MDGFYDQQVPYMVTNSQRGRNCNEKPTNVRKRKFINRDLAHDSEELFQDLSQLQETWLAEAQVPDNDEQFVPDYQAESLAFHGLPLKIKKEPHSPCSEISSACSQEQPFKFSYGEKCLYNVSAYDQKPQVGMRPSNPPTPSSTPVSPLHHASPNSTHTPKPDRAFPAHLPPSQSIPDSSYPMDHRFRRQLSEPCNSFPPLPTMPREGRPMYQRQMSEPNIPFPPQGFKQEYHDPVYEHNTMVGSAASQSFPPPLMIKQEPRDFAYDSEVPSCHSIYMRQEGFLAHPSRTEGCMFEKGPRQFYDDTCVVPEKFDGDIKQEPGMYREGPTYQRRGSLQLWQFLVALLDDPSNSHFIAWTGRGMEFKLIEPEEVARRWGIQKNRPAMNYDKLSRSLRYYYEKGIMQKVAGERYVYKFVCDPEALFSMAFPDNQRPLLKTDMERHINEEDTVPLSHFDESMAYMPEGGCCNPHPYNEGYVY

GCGTTA: the binding signal with ELK3 is 1.09 fold enrichment (6-mer frequency, TF over GST control); with ELK4, 1.02 fold enrichment (6-mer frequency, TF over GST control); in the assay with CRX it was 1.06 fold enrichment (6-mer frequency, TF over GST control); with ETV3L, 1.04 fold enrichment (6-mer frequency, TF over GST control).
Regarding GTGTTG, the binding signal was 1.06 fold enrichment (6-mer frequency, TF over GST control) in the assay with ELK4 and 1.01 fold enrichment (6-mer frequency, TF over GST control) with SPDEF.
As to GTAGCG, the binding signal in the assay with ELK4 is 1.01 fold enrichment (6-mer frequency, TF over GST control); in the assay with ETV3, 1.01 fold enrichment (6-mer frequency, TF over GST control).
For GTGCAA, the binding signal in the assay with GABPA was 1.02 fold enrichment (6-mer frequency, TF over GST control); with EHF, 1 fold enrichment (6-mer frequency, TF over GST control); in the assay with SPI1, 1.06 fold enrichment (6-mer frequency, TF over GST control); in the assay with ELK4 it was 1.05 fold enrichment (6-mer frequency, TF over GST control); with ELF3, 1.07 fold enrichment (6-mer frequency, TF over GST control); with ETV1, 1.05 fold enrichment (6-mer frequency, TF over GST control).
For GGCCTG, the binding signal was 1.08 fold enrichment (6-mer frequency, TF over GST control) with ELK4; 1.06 fold enrichment (6-mer frequency, TF over GST control) in the assay with ETV2; 1.04 fold enrichment (6-mer frequency, TF over GST control) with ETV3L; 1.03 fold enrichment (6-mer frequency, TF over GST control) with ETV7.
With CAGTAT, the binding signal with ELK3 is 1.03 fold enrichment (6-mer frequency, TF over GST control); in the assay with ELK4, 1.06 fold enrichment (6-mer frequency, TF over GST control); with ETV2, 1.08 fold enrichment (6-mer frequency, TF over GST control); with ELF3, 1.1 fold enrichment (6-mer frequency, TF over GST control); with ERF it was 1.1 fold enrichment (6-mer frequency, TF over GST control); in the assay with ETV3L, 1.02 fold enrichment (6-mer frequency, TF over GST control). The binding signal with ETS2 is 1.02 fold enrichment (6-mer frequency, TF over GST control).

The record behind these values is paper PMC7862700, “An all-to-all approach to the identification of sequence-specific readers for epigenetic DNA modifications on cytosine”.
